# In PubChem BioAssay (EPA / NIEHS):
# Inconclusive results are not listed. A structure can be active in one record and inactive in another. The source made the active and inactive calls. How the source made its calls, unless noted: active means hit-call score of the fitted dose curve at least 0.9, where 1 is the maximum; inactive means score below 0.9.
# Tests used:
# [1] = CCTE_Shafer_MEA_acute_AB: CCTE's Alamar Blue Assay for Cytotoxicity in the Neural Acute Assay, Shafer Lab (AID 2284069; active means hit-call score of the fitted dose curve at least 0.9, where 1 is the maximum;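 further: active compounds lower the viability signal compared with DMSO wells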)
# How it was run: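 Read-out: resazurin fluorescence (ex 544, em 590 nm) after CTB reagent at 1:6 dilution in fresh media. Cells: primary rat cortical neuron networks, DIV 13 or 15, chemically exposed on MEA plates; DMSO as negative control/baseline.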
# [2] = CCTE_Shafer_MEA_acute_LDH: CCTE's Lactate Dehydrogenase Assay for Cytotoxicity in the Neural Acute Assay, Shafer Lab (AID 2284086; active means hit-call score of the fitted dose curve at least 0.9, where 1 is the maximum;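 further: active means LDH release rises above DMSO vehicle level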)
# How it was run: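 LDH absorbance at 490 nm in medium taken right after 40-min compound exposure; rat primary cortical neuron networks on MEA plates, days post-plating 13 or 15. Increase over DMSO baseline scored as cytotoxicity.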
# DIO2 (gene 1734) = assay: CCTE_GLTED_hDIO2: CCTE's human Deiodinase 2 (DIO2) Inhibition Assay, Great Lakes Toxicology and Ecology Division (GLTED) Lab (AID 2284050; active means hit-call score of the fitted dose curve at least 0.9, where 1 is the maximum)
# How it was run: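 Readout: absorbance from Sandell-Kolthoff detection of free iodide released by human DIO2 during a 3 h incubation with chemical. Cell-free format, n=3; activity fitted relative to DMSO negative control.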
# DIO3 (gene 1735) = assay: CCTE_GLTED_hDIO3: CCTE's human Deiodinase 3 (DIO3) Inhibition Assay, Great Lakes Toxicology and Ecology Division (GLTED) Lab (AID 2284055; active means hit-call score of the fitted dose curve at least 0.9, where 1 is the maximum;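 further: potency is for inhibition seen as loss of released iodide signal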)
# How it was run: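 hDIO3 (adenovirus-expressed) + test chemical, 3 h incubation; free iodide quantified by Sandell-Kolthoff reaction, absorbance read-out. DMSO negative control, n=3.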
# [3] = CCTE_Shafer_MEA_dev_per_burst_interspike_interval: CCTE's Neural Network Formation Assay for Burst Interspike Interval, Shafer Lab (AID 2284044);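 further: mean spike spacing inside bursts as AUC over recordings on days 5 7 9 12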;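 on AC50: potency for a decrease of within-burst interspike interval below DMSO level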
# How it was run: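 Spontaneous activity of maturing rat cortical networks is recorded on DIV 5, 7, 9 and 12 under chronic compound exposure beginning at plating. Endpoint: burst interspike interval well-mean, collapsed into trapezoidal AUC and fitted in the negative direction relative to DMSO.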
# [4] = CCTE_Shafer_MEA_dev_burst_duration_mean: CCTE's Neural Network Formation Assay for Mean Burst Duration, Shafer Lab (AID 2284045);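 on AC50: curve fitted for loss meaning shorter burst duration than DMSO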
# How it was run: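 Rat cortical cultures, 1.5 x 10^5 cells/well with laminin drop; continuous dosing days 0–12, media plus treatment refreshed DIV 5, 9. AxIS adaptive spike detection; mean single-electrode burst duration, AUC over four recordings, negative direction vs DMSO.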
# [5] = CCTE_Shafer_MEA_dev_interburst_interval_mean: CCTE's Neural Network Formation Assay for Mean Interburst Interval, Shafer Lab (AID 2284046);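 further: well-mean interburst interval of bursting electrodes as AUC over four recording days; curve fitted for decrease in interburst interval relative to DMSO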
# How it was run: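 Rat cortical neurons, 1.5 x 10^5 cells/well, 48-well MEA; compound from day 0 through DIV 12, media and treatment renewed DIV 5/9. Recordings DIV 5, 7, 9, 12; well-mean interburst interval → trapezoidal AUC, loss direction vs DMSO.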
# [6] = CCTE_Shafer_MEA_dev_inter_network_spike_interval_mean: CCTE's Neural Network Formation Assay for Mean Inter-network Spike Interval, Shafer Lab (AID 2284047);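 on AC50: potency for a decrease in mean inter-network spike interval below DMSO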
# How it was run: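 Primary rat cortical neurons on PEI-coated 48-well MEAs (16 electrodes/well) were exposed from plating day 0 to DIV 12, with dosing renewed at DIV 5 and 9. Recordings at DIV 5, 7, 9, 12 were collapsed by trapezoidal AUC, loss-of-signal fit vs DMSO.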
# [7] = CCTE_Shafer_MEA_dev_network_spike_number: CCTE's Neural Network Formation Assay for Number of Network Spikes, Shafer Lab (AID 2284048);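 further: synchronized bursts across electrodes counted on days 5 7 9 12 and integrated as AUC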;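 on AC50: fit as a loss of signal meaning fewer network spikes than DMSO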
# How it was run: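 Rat cortical primary cultures on 48-well MEA (16 electrodes/well); continuous exposure DIV 0–12, full medium and treatment exchange DIV 5, 9. Readout: network spike count, AxIS adaptive detection, recordings DIV 5/7/9/12 collapsed to AUC; loss-of-signal fit, DMSO baseline.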
# [8] = CCTE_Shafer_MEA_dev_network_spike_peak: CCTE's Neural Network Formation Assay for Mean Number of Electrodes in Network Spike, Shafer Lab (AID 2284049);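 on AC50: fitted for loss of signal meaning fewer electrodes in network spikes than DMSO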
# How it was run: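 Network-spike peak electrode count from recordings on days 5, 7, 9 and 12 was combined as trapezoidal area under the curve. Rat cortical cultures were treated continuously from plating, with compound renewed at each feed (DIV 5, 9); fits versus DMSO.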
# [9] = CCTE_Shafer_MEA_dev_spike_duration_mean: CCTE's Neural Network Formation Assay for Mean Spike Duration, Shafer Lab (AID 2284051);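 further: mean network spike duration pooled as area under curve over DIV 5 to 12 recordings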;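 on AC50: potency for a decrease in mean network spike duration versus DMSO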
# How it was run: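 Rat cortical primary cultures, 48-well MEA (16 electrodes/well); compound from plating, renewed DIV 5, 9. Network spike duration (AxIS adaptive detector) recorded DIV 5/7/9/12, combined as trapezoidal AUC; loss direction vs DMSO.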
# [10] = CCTE_Shafer_MEA_dev_network_spike_duration_std: CCTE's Neural Network Formation Assay for Standard Deviation of Network Spike Duration, Shafer Lab (AID 2284052);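 further: area under curve of spike duration SD across recording days 5 to 12; hits are decreases in network spike duration SD versus DMSO vehicle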
# How it was run: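 Rat cortical cultures, 1.5 x 10^5 cells/well, exposed continuously from plating to DIV 12 with media/compound renewal at DIV 5, 9. Spontaneous activity recorded DIV 5/7/9/12, AxIS adaptive spike detector; AUC across days; negative direction vs DMSO.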
# [11] = CCTE_Shafer_MEA_dev_per_network_spike_spike_number_mean: CCTE's Neural Network Formation Assay for Mean Number of Spikes in a Network Spike, Shafer Lab (AID 2284053);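 on AC50: fitted as decrease in spikes per network spike relative to DMSO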
# How it was run: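 Rat cortical primary cultures on 48-well MEA; compound from day 0, re-dosed with full media change DIV 5, 9. Recorded DIV 5, 7, 9, 12; spikes in 0.05 s window at network-spike peak ÷ total network spikes; AUC; loss vs DMSO.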
# [12] = CCTE_Shafer_MEA_dev_per_network_spike_spike_percent: CCTE's Neural Network Formation Assay for Percent of Spikes in a Network Spike, Shafer Lab (AID 2284054)
# How it was run: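 Read-out: percent of spikes falling in a 0.05 s window at network-spike peak, from spontaneous MEA recordings on days 5, 7, 9 and 12; trapezoidal AUC; loss of signal versus DMSO. Rat cortical cultures, compound present throughout.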
# [13] = CCTE_Shafer_MEA_dev_AB: CCTE's Alamar Blue Assay for Cytotoxicity in the Neural Network Formation Assay, Shafer Lab (AID 2284083; active means hit-call score of the fitted dose curve at least 0.9, where 1 is the maximum;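 further: resazurin reduction fluorescence as viability of cultured neurons; twelve days of exposure from plating with re-dosing on DIV 5 and 9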)
# How it was run: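 Rat cortical primary cultures, 1.5 x 10^5 cells/well on MEA; continuous compound exposure over 12 days of network development, re-dosed with full medium change DIV 5 and 9. Alamar Blue fluorescence; loss of signal = cytotoxicity vs DMSO baseline.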
# [14] = CCTE_Shafer_MEA_dev_correlation_coefficient_mean: CCTE's Neural Network Formation Assay for Mean Correlation Coefficient, Shafer Lab (AID 2284093);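 on AC50: well mean pairwise spike train correlation integrated as AUC over recording days 5 to 12; potency fitted for loss of correlation relative to DMSO vehicle wells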
# How it was run: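 Rat cortical cultures, 1.5 x 10^5 cells/well, dosed from day 0 for 12 days. Spontaneous spikes recorded DIV 5/7/9/12; electrode-pair correlation coefficients averaged, AUC taken. Fit in loss direction vs DMSO.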
# [15] = CCTE_Shafer_MEA_dev_LDH: CCTE's Lactate Dehydrogenase Assay for Cytotoxicity in the Neural Network Formation Assay, Shafer Lab (AID 2284068; active means hit-call score of the fitted dose curve at least 0.9, where 1 is the maximum;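 further: exposure for twelve days from plating with re-dosing on DIV 5 and 9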)
# How it was run: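 Rat cortical primary neurons, MEA culture; dosing day 0–12, full medium plus compound exchange DIV 5, 9. Read-out: LDH enzyme activity, spectrophotometric. DMSO = negative control/baseline; signal loss → cytotoxicity.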
# [16] = UKN5_HCS_SBAD2_cell_viability: Viability Assessment in the University of Konstanz (UKN) Leist Lab Neurite Outgrowth Assay in human iPSC-derived immature Dorsal Root Ganglia Neurons (UKN5) (AID 2284056)
# How it was run: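 iPSC-derived immature peripheral neurons (SBAD2) seeded on Matrigel with CHIR99021, SU5402 and DAPT, dosed 1 h later for 24 h. Viability from Hoechst H-33342 and calcein-AM live staining, high-content imaging; bidirectional fit versus DMSO.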
# [17] = UKN5_HCS_SBAD2_neurite_outgrowth: University of Konstanz (UKN) Leist Lab Neurite Outgrowth Assay in human iPSC-derived immature Dorsal Root Ganglia Neurons (UKN5) (AID 2284070); details: actives raise or lower the signal
# How it was run: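 Cryopreserved SBAD2 peripheral neurons were seeded at 100.000 cells/cm2 in N2-S/KSR medium containing CHIR99021, SU5402 and DAPT, then exposed to compounds for 24 h. Neurite area from calcein-AM high-content imaging was fitted bidirectionally against DMSO.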
# [18] = IUF_NPC1b_proliferation_BrdU_72hr: Leibniz Research Institute for Environmental Medicine (IUF) 72-hour Neural Progenitor Cell Bromodeoxyuridine (BrdU) Proliferation Assay (NPC1b) (AID 2284207)
# How it was run: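 Luminescent BrdU ELISA measured DNA synthesis during the last 16 h of a 72 h exposure of primary human neural progenitor spheres grown with EGF and FGF. Signal was fitted relative to DMSO controls.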
structure (smiles),measurement,setting,value
CCOC(=O)C(C)(C)Oc1ccc(Cl)cc1,outcome,[1],inactive
same,outcome,[2],inactive
CCCCCCCCCCCCCCCCCC(=O)O,outcome,[1],inactive
COc1ccc2c(c1)c(CC(=O)O)c(C)n2C(=O)c1ccc(Cl)cc1,outcome,[1],inactive
same,outcome,[2],inactive
CN[C@H]1CC[C@@H](c2ccc(Cl)c(Cl)c2)c2ccc(S(N)(=O)=O)cc21,AC50,DIO2 (gene 1734),49.3 µM (active)
same,AC50,DIO3 (gene 1735),45.9 µM (active)
same,outcome,[1],inactive
same,outcome,[2],inactive
CCCCCCCCCCO,outcome,[2],inactive
CNCc1cc(F)ccc1Oc1ccc(Cl)c(Cl)c1,outcome,[1],inactive
same,outcome,[2],inactive
COc1cc(-c2nc(NC(=O)c3cc4cc(C)cc(C)c4n3CC(=O)O)sc2CCC2CCCCC2)c(OC)cc1Cl,outcome,DIO2 (gene 1734),inactive
same,AC50,DIO3 (gene 1735),8.64 µM (active)
FC(F)(F)C(F)(F)C(F)(F)C(F)(F)C(F)(F)C(F)(F)CCI,outcome,[3],inactive
same,outcome,[4],inactive
same,outcome,[5],inactive
same,outcome,[6],inactive
same,outcome,[7],inactive
same,outcome,[8],inactive
same,outcome,[9],inactive
same,outcome,[10],inactive
same,outcome,[11],inactive
same,outcome,[12],inactive
same,outcome,[1],inactive
same,outcome,[13],inactive
same,outcome,[14],inactive
Nc1nc(N)c2nc(CNc3ccc(C(=O)N[C@@H](CCC(=O)O)C(=O)O)cc3)cnc2n1,outcome,[1],inactive
O=c1[nH]cc(F)c(=O)[nH]1,outcome,[3],inactive
same,outcome,[4],inactive
same,AC50,[5],2.82 µM (active)
same,outcome,[6],inactive
same,AC50,[7],0.974 µM (active)
same,AC50,[8],1.2 µM (active)
same,AC50,[9],1.52 µM (active)
same,AC50,[10],2.01 µM (active)
same,AC50,[11],0.913 µM (active)
same,AC50,[12],0.607 µM (active)
same,AC50,[15],2.48 µM (active)
same,AC50,[13],3.24 µM (active)
same,AC50,[14],0.696 µM (active)
CCCc1cc(=O)[nH]c(=S)[nH]1,AC50,[3],11.7 µM (active)
same,outcome,[3],inactive
same,outcome,[4],inactive
same,outcome,[5],inactive
same,outcome,[6],inactive
same,outcome,[7],inactive
same,AC50,[8],23 µM (active)
same,outcome,[8],inactive
same,AC50,[9],20.7 µM (active)
same,outcome,[9],inactive
same,outcome,[10],inactive
same,AC50,[11],25 µM (active)
same,outcome,[11],inactive
same,AC50,[12],24.9 µM (active)
same,outcome,[12],inactive
same,AC50,[15],23.8 µM (active)
same,outcome,[15],inactive
same,outcome,[1],inactive
same,AC50,[13],24.6 µM (active)
same,outcome,[13],inactive
same,outcome,[2],inactive
same,AC50,[14],23.9 µM (active)
same,outcome,[14],inactive
CC(=O)Oc1ccccc1C(=O)O,outcome,[3],inactive
same,AC50,[4],26.2 µM (active)
same,outcome,[4],inactive
same,outcome,[5],inactive
same,AC50,[6],0.0242 µM (active)
same,outcome,[6],inactive
same,outcome,[7],inactive
same,outcome,[8],inactive
same,outcome,[9],inactive
same,AC50,[10],0.0101 µM (active)
same,outcome,[10],inactive
same,outcome,[11],inactive
same,outcome,[12],inactive
same,outcome,[16],inactive
same,outcome,[15],inactive
same,outcome,[17],inactive
same,outcome,[13],inactive
same,outcome,[14],inactive
same,AC50,[18],0.725 µM (active)
Clc1cc(Cl)c(Cl)cc1Cl,outcome,[1],inactive
